For 15 molecules, inhibition results are on record in ChEMBL document CHEMBL3433997, “St. Jude Leishmania screening dataset” (2016).

The target in this test is Solute carrier family 2, facilitated glucose transporter member 1 (Homo sapiens) (UniProt P11166). The test can be described thus: ST_JUDE_LEISH: Cytotoxicity at 2uM final concentration against transgenic Leishmania Mexicana promastigotes LmGLUT1 that are glucose transport deficient and complemented with the human glucose transporter GLUT1. Activity is measured by DNA content using SYBR green in vitro. It is filed as functional.
Sequence of Solute carrier family 2, facilitated glucose transporter member 1 (Homo sapiens) (P11166 whole entry): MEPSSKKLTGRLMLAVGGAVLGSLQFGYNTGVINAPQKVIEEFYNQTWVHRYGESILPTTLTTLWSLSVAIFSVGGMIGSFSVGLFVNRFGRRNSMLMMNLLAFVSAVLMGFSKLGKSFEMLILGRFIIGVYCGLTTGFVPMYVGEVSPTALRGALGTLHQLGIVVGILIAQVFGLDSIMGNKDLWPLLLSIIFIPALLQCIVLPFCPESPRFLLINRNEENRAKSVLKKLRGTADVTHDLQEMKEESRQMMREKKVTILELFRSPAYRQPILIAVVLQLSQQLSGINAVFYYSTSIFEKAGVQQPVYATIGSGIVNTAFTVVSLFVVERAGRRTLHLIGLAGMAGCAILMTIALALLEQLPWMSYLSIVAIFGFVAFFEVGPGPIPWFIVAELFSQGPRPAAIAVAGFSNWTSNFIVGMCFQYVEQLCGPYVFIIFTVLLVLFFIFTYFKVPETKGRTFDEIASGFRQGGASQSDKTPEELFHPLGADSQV
`N=c1n(Cc2ccccc2)c2ccccc2n1CC(O)c1ccc(Cl)c(Cl)c1` (stereo not given): the inhibition is -0.72%. With `Brc1ccc(Nc2ccnc3cc(-c4nccs4)ccc23)cc1Oc1ccnc2cc(-c3nccs3)ccc12`, the inhibition was 1.77%. Regarding `c1cc(CN2CCN(c3ccncc3)CC2)cc(-c2ccc(-c3nc4ccccc4[nH]3)cc2)c1`, the inhibition worked out at 8.29%. In the case of `COc1cc(NC(=O)N2CCOC(CCN3CCC(c4ccccc4)CC3)(c3ccc(Cl)c(Cl)c3)C2)cc(OC)c1OC` (stereo not given), the inhibition stood at 3.7%. Then `Cc1cc(NC(=O)c2coc3cc(F)c(N4CC(C)N(C)C(C)C4)cc23)ccc1-n1ccnc1` (stereo not given), with 2.32%; and `O=C(/C=C/c1ccc(F)cc1)NC1CCC(CCN2CCc3ccc(-n4cccn4)cc3CC2)CC1` (stereo not given), with 11.7%. Regarding `CCn1c(Sc2ccc(C#N)c([N+](=O)[O-])c2)nnc1-c1ccc(Cl)cc1`, the inhibition turned out to be 3.57%. For the molecule `CNC(=O)c1ccccc1Nc1nc(Nc2cccc(CS(C)(=O)=O)c2)ncc1C`, the inhibition was found to be 3.44%. `Cc1cccc2nc(-c3ccc(-c4ccc(CN5CCOCC5)cc4)cc3)[nH]c12`: the inhibition is 4.34%.

As to `O=C(NC1CC1)c1ccc(N2CCC(Cc3ccccc3)CC2)nc1`, the inhibition turned out to be 3.46%. For the molecule `NC1=Nc2ccc(Cl)cc2C1(O)c1ccccc1` (stereo not given), the inhibition was determined as 1.25%. On to `Cc1[nH]c(C)c(-c2ccc(-c3ccccc3C(F)(F)F)nc2)c(=O)c1Br`, for which the inhibition was found to be 2.64%. Regarding `Cc1ccc(F)c(OCC2CCN(c3ccc(C(=O)NC4CC4)cn3)CC2)c1`, the inhibition worked out at 3.7%. In the case of `O=C(/C=C/c1ccc(Cl)c(Cl)c1)NCCCCCN1CCC(NC(=O)Nc2ccc(F)c(Cl)c2)CC1`, the inhibition was found to be 3.93%.

In the case of `CN1CCN(c2ccnc3cc4c(cc23)N(C(=O)Nc2ccc3c(c2)CCCC3=O)CC4)CC1`, the inhibition is 1.37%.

For orientation: inhibition means the relative decrease from the control value, in per cent.
